Assay results from paper PMC5540273 (PLoS ONE, 2017).

How the values were obtained:
Conditions in all cases: concentration: 1 μM, replicates: in singlicate; n = 1
SRPK3 = tested on: SRPK3
STK16 = tested on: STK16
STK33 = tested on: STK33
STK35 = tested on: STK35
STK36 = tested on: STK36
STK39 = tested on: STK39
SYK = tested on: SYK
SgK110 = tested on: SgK110
TAK1 = tested on: T1, TAK1
T1 construct: gene MAP3K7

TAOK1 = tested on: TAOK1
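Further: KINOMEscan kinase panel screen.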

Structure (SMILES) | %Inh (SRPK3) | %Inh (STK16) | %Inh (STK33) | %Inh (STK35) | %Inh (STK36) | %Inh (STK39) | %Inh (SYK) | %Inh (SgK110) | %Inh (TAK1) | %Inh (TAOK1)
N#Cc1ccc(-c2cc(-c3c[nH]nc3-c3ccccn3)ccn2)cc1 [GW693028] | 14% | 0% | 4% | 0% | 0% | 16% | 5% | 5% | 0% | 0%
COc1cc2ncn(-c3cc(OCc4sccc4Cl)c(C(N)=O)s3)c2cc1OC [GSK448459] | 3% | 21% | 0% | 0% | 0% | 0% | 23% | 0% | 0% | 0%
CN1c2ccc(CNc3ccc(F)cc3)cc2-c2c(cnn2C)S1(=O)=O | 0% | 0% | 0% | 0% | 0% | 0% | 27% | 0% | 0% | 0%
Cc1ccc(C(=O)NCC(N)=O)cc1-n1c(C)cc(OCc2ccc(F)cc2F)c(Br)c1=O | 21% | 10% | 10% | 10% | 15% | 0% | 20% | 0% | 0% | 0%
